Records with an inconclusive call do not appear. Calls of active or inactive are those of the source. Unless noted, the call rests on the fitted dose curve; in most records, active means well fitted curve in the direction sought with a large enough effect in the repeat runs; inconclusive means weak or mixed curves; inactive means no such curve, though single readings can be large; an effect the other way counts as inactive or inconclusive.
Experiments:
[1] = qHTS assay to identify small molecule agonists of the peroxisome proliferator-activated receptor delta (PPARd) signaling pathway - cell viability counter screen (AID 743211); further: nearly all actives have a fitted effect of over 55% in size; further: potency means the concentration at half of the fitted maximal effect
In short: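 qHTS cell viability: PPARd-bla HEK293H; 17 h cpd, 37C; CellTiter-Glo, luminescence at 30 min RT.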

[2] = target: Peroxisome proliferator-activated receptor delta (Homo sapiens) (UniProt Q03181); test: qHTS assay to identify small molecule agonists of the peroxisome proliferator-activated receptor delta (PPARd) signaling pathway (AID 743212; calls by dose curve)
In short: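 GeneBLAzer UAS-bla HEK293H cells carrying a PPARδ construct were exposed to compounds at 37 °C. Beta-lactamase activity was read by FRET fluorescence after 2 h at room temperature with LiveBLAzer B/G substrate.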

[3] = qHTS assay to identify small molecule antagonists of the peroxisome proliferator-activated receptor delta (PPARd) signaling pathway - cell viability counter screen (AID 743213); further: nearly all actives have a fitted effect of over 50% in size; further: potency means the concentration at half of the fitted maximal effect
In short: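 Viability counter-screen, qHTS format: PPARd-bla HEK293H, L165041 300 nM final, 17 h compound exposure at 37 C, CellTiter-Glo luminescence after 30 min RT.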

[4] = target: Peroxisome proliferator-activated receptor delta (Homo sapiens) (UniProt Q03181); test: qHTS assay to identify small molecule antagonists of the peroxisome proliferator-activated receptor delta (PPARd) signaling pathway (AID 743215; active means well fitted inhibition curve with a large enough effect in the signal ratio in the repeat runs, not every such curve was filed as active; the % refers to the signal ratio;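 further: cells stimulated with agonist L165041 at 300 nM final during compound exposure; series mostly up to about 62 µM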)
In short: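 Read-out is beta-lactamase FRET fluorescence, measured 2 h after substrate addition at room temperature. Beforehand, UAS-bla HEK293H cells carrying the PPARd reporter were exposed to compounds with L165041 at 300 nM final for 17 h at 37 C.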

[5] = qHTS assay to identify small molecule agonists of the farnesoid-X-receptor (FXR) signaling pathway - cell viability counter screen (AID 743218); further: nearly all actives have a fitted effect of over 45% in size
In short: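 HEK 293T FXR-bla cells; 5 h pre-incubation, 16 h compound exposure at 37 C; LiveBLAzer substrate 2 h RT, then CellTiter-Glo 30 min RT, luminescence.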

[6] = target: Vitamin D3 receptor (Homo sapiens) (UniProt P11473); test: qHTS assay to identify small molecule agonists of the vitamin D receptor (VDR) signaling pathway (AID 743222; calls by dose curve)
In short: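 VDR-bla cells, 2,000/well; 4 h preincubation 37C; cpd (DMSO) 16 h; LiveBLAzer B/G substrate 2 h RT; fluorescence intensity read.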

[7] = qHTS assay to identify small molecule agonists of the vitamin D receptor (VDR) signaling pathway - cell viability counter screen (AID 743224); further: series mostly up to about 63 µM; nearly all actives have a fitted effect of over 50% in size
In short: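 Luminescence from CellTiter-Glo, read after 30 min at room temperature, reports viability of VDR-bla cells treated with compounds for 16 h at 37C in the wells used for the beta-lactamase FRET read.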

[8] = qHTS assay to identify small molecule antagonists of the vitamin D receptor (VDR) signaling pathway - cell viability counter screen (AID 743225); further: nearly all actives have a fitted effect of over 50% in size
In short: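 Parallel cytotoxicity test: VDR-UAS-bla HEK 293T, 3 nM (final) 1-alpha,25-dihydroxyvitamin D3 with test compound, 16 h, 37C. Endpoint is CellTiter-Glo luminescence in the same wells.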

[9] = qHTS assay to identify small molecule agonists of the endoplasmic reticulum stress response signaling pathway (AID 1159516; active means well fitted activation curve with a large enough effect in the signal ratio in the repeat runs, not every such curve was filed as active; the % refers to the signal ratio)
In short: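 Read-out is beta-lactamase cleavage of a FRET substrate (405 nm excitation; 460 and 530 nm emissions) in ESRE-bla HeLa cells after a 5 hr compound exposure at 37 C. Substrate incubation ran 2 hr at room temperature.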

[10] = qHTS assay to identify small molecule agonists of the endoplasmic reticulum stress response signaling pathway - cell viability counter screen (AID 1159517; calls by dose curve;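 further: HeLa cells carrying an ER stress response element beta-lactamase reporter; series mostly up to about 61 µM; nearly all actives have a fitted effect of over 50% in size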)
In short: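 ESRE-bla HeLa cells, 1,500 per well, seeded overnight then treated with compounds for 5 hr at 37 C. After the beta-lactamase read, viability in the same wells is measured by CellTiter-Glo luminescence after 30 min at room temperature.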

[11] = qHTS assay to identify small molecule antagonists of the retinoid-related orphan receptor gamma (ROR-gamma) signaling pathway - cell viability counter screen (AID 1159520); further: nearly all actives have a fitted effect of over 50% in size
In short: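 Tet-on ROR gamma CHO cells were given compounds for 2 hr, then doxycycline hyclate at 1 uM final, and incubated 16 hr at 37 C. Viability was measured as ATP content by CellTiter-Glo luminescence.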

[12] = target: Nuclear receptor ROR-gamma (Homo sapiens) (UniProt P51449); test: qHTS assay to identify small molecule antagonists of the retinoid-related orphan receptor gamma (ROR-gamma) signaling pathway (AID 1159521)
In short: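 Decreased RORE-driven luciferase luminescence indicates antagonism. Tet-on RORγ CHO cells received compound, then 1 uM final doxycycline 2 h later; signal read after 16 h incubation.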

[13] = qHTS assay to identify small molecule agonists of the AP-1 signaling pathway - cell viability counter screen (AID 1159525; calls by dose curve; further: nearly all actives have a fitted effect of over 55% in size)
In short: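 AP-1-bla ME-180 cells in Opti-MEM with 0.5% dialyzed FBS, compound exposure 5 h at 37 C in 15-point titration. Viability read in the same wells as ATP content by CellTiter-Glo luminescence, normalised to tetra-n-octylammonium bromide and DMSO controls.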

[14] = qHTS assay to identify small molecule agonists of the AP-1 signaling pathway (AID 1159526; calls by dose curve)
[15] = target: Bile acid receptor (Homo sapiens) (UniProt Q96RI1); test: qHTS assay to identify small molecule antagonists of the farnesoid-X-receptor (FXR) signaling pathway (AID 743217; active means well fitted inhibition curve with a large enough effect in the signal ratio in the repeat runs, not every such curve was filed as active; the % refers to the signal ratio)
In short: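 HEK 293T FXR-UAS-bla, 5000 cells/well; compound + CDCA 50 uM final; 16 h, 37 °C; B/G FRET substrate 2 h RT; fluorescence.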

[16] = target: Bile acid receptor (Homo sapiens) (UniProt Q96RI1); test: qHTS assay to identify small molecule agonists of the farnesoid-X-receptor (FXR) signaling pathway (AID 743220; active means well fitted activation curve with a large enough effect in the signal ratio in the repeat runs, not every such curve was filed as active; the % refers to the signal ratio)
In short: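 Beta-lactamase reporter under UAS control in GeneBLAzer FXR HEK 293T cells (5000/well) measured with LiveBLAzer FRET substrate after 2 h at room temperature. Compound exposure lasted 16 h at 37C.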

[17] = qHTS assay to identify small molecule antagonists of the farnesoid-X-receptor (FXR) signaling pathway - cell viability counter screen (AID 743221; active means well fitted cell-killing curve with a large enough effect in the repeat runs, not every such curve was filed as active; further: nearly all actives have a fitted effect of over 50% in size)
In short: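 After a 5 h settling period, FXR-bla HEK 293T cells receive compound and chenodeoxycholic acid (50 uM final) and incubate 16 h at 37 C; CellTiter-Glo luminescence, read after 30 min at room temperature, reports cell viability.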

[18] = qHTS assay to identify small molecule agonists of the NFkB signaling pathway - cell viability counter screen (AID 1159515; calls by dose curve; further: series mostly up to about 61 µM; nearly all actives have a fitted effect of over 55% in size)
In short: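 Luminescence from CellTiter-Glo (30 min, room temperature) gives viability, measured in the same wells as the beta-lactamase reporter read. Cells were NFkB-bla ME-180, 2,000 per well, treated 5 hr with compounds.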

[19] = target: Vitamin D3 receptor (Homo sapiens) (UniProt P11473); test: qHTS assay to identify small molecule antagonists of the vitamin D receptor (VDR) signaling pathway (AID 743223; active means well fitted inhibition curve with a large enough effect in the signal ratio in the repeat runs, not every such curve was filed as active; the % refers to the signal ratio)
In short: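 Reporter line VDR-bla; stimulus 1alpha,25-(OH)2 vitamin D3, 3 nM final; compound co-addition, 16 h 37C/5% CO2; LiveBLAzer B/G substrate 2 h RT; fluorescence intensity.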

Measured: Potency

Sequence of Peroxisome proliferator-activated receptor delta (Homo sapiens) (Q03181 whole entry, looked up): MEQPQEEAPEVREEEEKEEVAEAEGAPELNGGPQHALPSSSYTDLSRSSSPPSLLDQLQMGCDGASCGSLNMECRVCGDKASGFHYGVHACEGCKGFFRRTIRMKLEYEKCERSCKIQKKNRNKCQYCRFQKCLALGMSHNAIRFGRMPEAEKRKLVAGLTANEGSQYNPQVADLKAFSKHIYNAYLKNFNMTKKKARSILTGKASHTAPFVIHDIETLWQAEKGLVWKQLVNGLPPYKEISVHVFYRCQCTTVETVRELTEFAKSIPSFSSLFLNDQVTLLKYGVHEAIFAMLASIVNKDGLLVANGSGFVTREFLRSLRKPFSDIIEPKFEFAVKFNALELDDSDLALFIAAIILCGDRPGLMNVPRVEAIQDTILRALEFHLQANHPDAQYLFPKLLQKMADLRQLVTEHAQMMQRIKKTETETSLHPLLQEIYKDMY
Sequence of Bile acid receptor (Homo sapiens) (Q96RI1 whole entry, looked up): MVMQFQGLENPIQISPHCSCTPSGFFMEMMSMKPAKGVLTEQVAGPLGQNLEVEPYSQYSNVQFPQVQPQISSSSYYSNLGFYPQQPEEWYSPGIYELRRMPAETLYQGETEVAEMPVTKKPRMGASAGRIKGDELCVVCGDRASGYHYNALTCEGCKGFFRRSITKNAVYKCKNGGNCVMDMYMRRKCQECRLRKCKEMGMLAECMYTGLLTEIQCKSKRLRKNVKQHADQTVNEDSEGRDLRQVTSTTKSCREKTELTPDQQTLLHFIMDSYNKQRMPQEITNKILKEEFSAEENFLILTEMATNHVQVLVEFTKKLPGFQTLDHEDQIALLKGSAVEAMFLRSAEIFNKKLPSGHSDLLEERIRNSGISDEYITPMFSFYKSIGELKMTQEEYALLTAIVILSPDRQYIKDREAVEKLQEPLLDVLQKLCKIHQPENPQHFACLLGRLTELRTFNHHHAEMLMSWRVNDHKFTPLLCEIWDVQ
Sequence of Vitamin D3 receptor (Homo sapiens) (P11473 whole entry, looked up): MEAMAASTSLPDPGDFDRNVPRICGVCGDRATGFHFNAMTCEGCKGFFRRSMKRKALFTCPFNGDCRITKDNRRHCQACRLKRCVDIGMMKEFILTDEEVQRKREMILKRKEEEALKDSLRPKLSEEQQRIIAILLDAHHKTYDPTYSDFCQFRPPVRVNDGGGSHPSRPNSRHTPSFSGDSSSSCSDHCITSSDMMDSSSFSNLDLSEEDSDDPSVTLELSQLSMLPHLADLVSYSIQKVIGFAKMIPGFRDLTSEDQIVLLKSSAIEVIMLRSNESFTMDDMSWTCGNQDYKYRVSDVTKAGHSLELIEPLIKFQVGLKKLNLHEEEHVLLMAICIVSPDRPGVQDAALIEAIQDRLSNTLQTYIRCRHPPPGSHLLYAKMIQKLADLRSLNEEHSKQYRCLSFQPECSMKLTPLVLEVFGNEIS

SCCOCCOCCS
not listed: [15] | [16] | [17] | [18] | [19]
inactive: all other assays above

CC/C=C\CCO
not listed: [2] | [4] | [5] | [12] | [19]
inactive: all other assays above

Cc1c(N=C=O)cccc1N=C=O
not listed: [2] | [4] | [15] | [16]
inactive: all other assays above

COc1ccc(CN(CCN(C)C)c2ncccn2)cc1
not listed: [8] | [13] | [14] | [18]
inactive: all other assays above

O=C(OCCN1CCOCC1)c1cccnc1Nc1cccc(C(F)(F)F)c1
not listed: [4] | [15] | [16]
inactive: all other assays above

CCCc1ccc(OC)cc1
not listed: [3] | [15] | [16] | [17] | [19]
inactive: all other assays above

Cc1cc(SC2=C(O)C[C@@](CCc3ccc(N)cc3)(C(C)C)OC2=O)c(C(C)(C)C)cc1CO
not listed: [4] | [13] | [15] | [16]
inactive: all other assays above

OCCCO
not listed: [15] | [16]
inactive: all other assays above

CC(=O)S[C@H](C(=O)N[C@H]1Cc2ccccc2[C@H]2CCC[C@@H](C(=O)O)N2C1=O)C(C)C
not listed: [2] | [4] | [16] | [18]
inactive: all other assays above

CCCC1CCCC(=O)O1 (stereo not drawn)
not listed: [1] | [2] | [6] | [8] | [15] | [16] | [19]
inactive: all other assays above

CCCCCCCCCCCCSC#N
not listed: [13] | [15] | [16]
inactive: all other assays above

CC(=O)c1cccnc1
not listed: [15] | [16] | [19]
inactive: all other assays above

O=C(Nc1ccccc1)c1cc([N+](=O)[O-])ccc1Cl
not listed: [4] | [6] | [13] | [15] | [19]
inactive: all other assays above

C/C(=C(\CCO)SS/C(CCO)=C(\C)N(C=O)Cc1cnc(C)nc1N)N(C=O)Cc1cnc(C)nc1N
not listed: [4] | [15] | [16]
inactive: all other assays above

CCOc1ccc2c(c1)C(C)CC(C)(C)N2 (stereo not drawn)
not listed: [13]
inactive: all other assays above

CC/C=C/CCO
not listed: [2] | [4] | [8] | [12] | [19]
inactive: all other assays above

O=C(O)c1ccccc1[N+](=O)[O-]
not listed: [5] | [15] | [16] | [17]
inactive: all other assays above

CC(O)C(C)O (stereo not drawn)
not listed: [3] | [5] | [7] | [13] | [15] | [16]
inactive: all other assays above

CCC(=O)O[C@@H]1C[C@H]2CC[C@]1(C)C2(C)C
not listed: [5] | [8] | [13] | [14] | [15] | [16] | [19]
inactive: all other assays above

Cc1nc(C)c(C)nc1C
not listed: [15] | [16] | [17]
inactive: all other assays above

COc1cccc([C@H](O)C2CCN(CCc3ccc(F)cc3)CC2)c1OC
not listed: [3] | [17] | [19]
inactive: all other assays above

NC(=O)c1ccccc1
not listed: [2] | [4] | [5] | [13] | [16]
inactive: all other assays above

C/C=C1\[C@H]2C=C(C)C[C@]1(N)c1ccc(=O)[nH]c1C2
not listed: [6] | [13] | [18] | [19]
inactive: all other assays above

CCCCCCCCOCCCN
inactive: [2] | [4] | [6] | [18] | [9] | [10] | [11] | [12] | [13]
active: [1] 49 µM | [3] 24.5 µM

Reference: PubChem BioAssay (Tox21)
